PubChem BioAssay AID1159580 (chemical genetic matrix, 2015)
Hit rate of the full screen: of about 5,500 compounds, about 2,000 (36%) were called active. About 18% were inconclusive and are not listed. Rule as the data show it: active = normalized growth mostly below about 0.91 (no sharp cut-off); inconclusive = no clear call, values can overlap the other calls; inactive = mostly above about 0.92. The list shows a part of the results.

Test: chemical genetic growth profiling, strain panel (AID 1159580);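 also: tested at 20 µM; growth read once vehicle control cultures reached saturation at 30 °C; 1 = growth at the plate median or of vehicle wells; lower values mean less growth of the strain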
Settings: S. cerevisiae deletion strains, growth OD

Measured: normalized growth

CC(C)c1ccc2c(c1)CCC1C(C)(C(N)=O)CCCC21C (stereo not drawn)
inactive: locus YJR043C, strain POL32, active compounds read low 0.941 | locus YJR066W, strain TOR1, active compounds read low 0.936 | locus YKL068W, active compounds read low 0.965 | locus YKL085W, strain MDH1 (second series), active compounds read low 0.944 | locus YKL085W, strain MDH1, active compounds read low 0.944 | locus YKL160W, strain elf1, active compounds read low 0.952 | locus YKL190W, strain CNB1, active compounds read low 0.969 | locus YKR026C, strain gcn3, active compounds read low 0.969 | locus YKR091W, strain srl3, active compounds read low 0.963 | locus YLL001W, strain dnm1, active compounds read low 0.926 | locus YLL026W, active compounds read low 0.976 | locus YLL041C, strain sdh2, active compounds read low 0.96 | locus YLR027C, strain aat2, active compounds read low 0.979 | locus YLR058C, strain SHM2, active compounds read low 0.949 | locus YLR102C, strain apc9, active compounds read low 0.986 | locus YLR221C, strain rsa3, active compounds read low 0.916 | locus YLR258W, strain gsy2, active compounds read low 0.966 | locus YLR268W, strain sec22, active compounds read low 0.917 | locus YLR320W, strain mms22, active compounds read low 0.911 | locus YLR342W, strain FKS1, active compounds read low 0.946 | locus YLR357W, strain rsc2, active compounds read low 0.952 | locus YLR370C, strain arc18, active compounds read low 0.952 | locus YLR384C, strain iki3, active compounds read low 0.954 | locus YML016C, strain PPZ1, active compounds read low 0.977 | locus YML032C, strain rad52, active compounds read low 0.954 | locus YML120C, strain ndi1, active compounds read low 0.939 | locus YML124C, strain tub3, active compounds read low 0.972 | locus YMR058W, strain fet3, active compounds read low 0.958 | locus YMR078C, strain ctf18, active compounds read low 0.984 | locus YMR125W, strain sto1, active compounds read low 0.954 | locus YMR129W, active compounds read low 0.952 | locus YMR205C, strain PFK2, active compounds read low 0.894 | locus YMR223W, strain ubp8, active compounds read low 0.929 | locus YMR231W, strain pep5, active compounds read low 0.98 | locus YMR263W, strain SAP30, active compounds read low 0.943 | locus YNL067W, strain RPL9B, active compounds read low 0.935 | locus YNL128W, strain TEP1, active compounds read low 0.925 | locus YNL183C, strain NPR1, active compounds read low 0.9 | locus YNL209W, strain ssb2, active compounds read low 0.974 | locus YNL248C, strain rpa49, active compounds read low 0.942 | locus YNL250W, strain rad50, active compounds read low 0.97 | locus YNL271C, strain bni1, active compounds read low 0.951 | locus YNL307C, strain MCK1, active compounds read low 0.942 | locus YNL322C, strain KRE1 (second series), active compounds read low 0.937 | locus YNR049C, strain mso1, active compounds read low 0.969 | locus YOL012C, strain htz1 1.06 | locus YOL147C, strain pex11, active compounds read low 0.965 | locus YOR001W, strain rrp6, active compounds read low 0.973 | locus YOR069W, strain VPS5, active compounds read low 0.966 | locus YOR070C, strain gyp1, active compounds read low 0.955 | locus YOR080W, strain dia2, active compounds read low 0.964 | locus YOR083W, strain WHI5, active compounds read low 0.917 | locus YOR106W, strain vam3, active compounds read low 0.955 | locus YOR136W, strain idh2, active compounds read low 0.962 | locus YOR144C, strain elg1, active compounds read low 0.956 | locus YOR231W, strain MKK1, active compounds read low 0.891 | locus YOR265W, strain rbl2, active compounds read low 0.965 | locus YOR270C, strain vph1, active compounds read low 0.984 | locus YOR290C, strain snf2, active compounds read low 0.902 | locus YOR316C, strain cot1, active compounds read low 0.983 | locus YPL078C, strain atp4, active compounds read low 0.946 | locus YPL106C, strain sse1, active compounds read low 0.93 | locus YPL240C, strain hsp82, active compounds read low 0.966 | locus YPL241C, strain CIN2, active compounds read low 0.98 | locus YPL256C, strain CLN2, active compounds read low 0.838 | locus YPR119W, strain clb2, active compounds read low 0.942 | locus YPR141C, strain kar3, active compounds read low 0.968 | locus YPR163C, strain tif3, active compounds read low 0.966 | locus YPR167C, strain met16, active compounds read low 0.985 | strain wtn01, active compounds read low 0.922
active: locus YKL009W, strain mrt4, active compounds read low 0.856 | locus YKR001C, strain vps1, active compounds read low 0.78 | locus YLR039C, strain RIC1, active compounds read low 0.569 | locus YLR113W, strain HOG1, active compounds read low 0.78 | locus YLR262C, strain YPT6 (second series), active compounds read low 0.734 | locus YLR262C, strain YPT6, active compounds read low 0.498 | locus YLR330W, strain CHS5, active compounds read low 0.909 | locus YLR342W, strain FKS1 (second series), active compounds read low 0.645 | locus YLR371W, strain rom2, active compounds read low 0.671 | locus YLR418C, strain cdc73, active compounds read low 0.76 | locus YMR307W, strain GAS1, active compounds read low 0.418 | locus YNL071W, strain lat1, active compounds read low 0.916 | locus YNL233W, strain BNI4, active compounds read low 0.792 | locus YNL298W, strain CLA4, active compounds read low 0.887 | locus YNR052C, strain pop2, active compounds read low 0.847 | locus YOR061W, strain CKA2, active compounds read low 0.885 | locus YOR184W, strain ser1, active compounds read low 0.703 | locus YPL051W, strain arl3, active compounds read low 0.915
